The campaign covered roughly 1,500 compounds. About 460 (31%) were called active. Roughly 1% stayed inconclusive and do not appear here.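 How the source made its calls: active means curve reaches 40% activation over neutral controls at an AC40 no higher than the top valid tested concentration; inconclusive means no clear call, values can overlap the other calls; inactive means signal moving opposite to the expected increase, and the rest.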 A selection follows. Results with a measured potency or affinity are listed apart.
Test: GLuc-reported insulin release enhancers, glucose-stimulated beta cells – cell-based, INS-1E, Gaussia luciferase, luminescence, cherry-pick, set 2, dose response (AID 977607);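 further: 0% = median of the plate neutral control wells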
Conditions: INS-1E GLuc insulin secretion reporter, 2-3 h, active compounds read high; at 35 µM, 100% = signal doubled over neutral wells unless noted

Max activation, inactive:
CC(C)Cc1nc2oc3c(NCc4cccnc4)ncnc3c2c2c1CCC2 30.3% [at 0.42 µM, 100% = signal doubled over neutral wells]
CCc1ccc2c(c1)cc(CN(Cc1ccco1)C(C)=O)c1nnnn12 -18.4% [at 0.005 µM, 100% = signal doubled over neutral wells]
O=C(Nc1nccs1)c1cc(N2CCOCC2)nc2ccccc12 -23.7%
COc1ccc(-c2nc(N3CCC(C)CC3)[nH]c(=O)c2C#N)cc1 28.1% [at 11 µM, 100% = signal doubled over neutral wells]
COc1ccc(C)c(-n2c(=O)n(Cc3ccccc3)c(=O)c3[nH]cnc32)c1 38.9% [at 0.42 µM, 100% = signal doubled over neutral wells]
COc1cccc(-n2c(=O)n(Cc3ccccc3)c(=O)c3[nH]cnc32)c1C 14.5%
CCc1nc2c(OCc3ccccc3C)cccn2c1N(C)C(=O)c1ccco1 -25.5%
C=CCNC(=S)Nc1ccc2cn[nH]c2c1 -18.8% [at 0.0016 µM, 100% = signal doubled over neutral wells]
O=C(Nc1ccnn1C1CCN(C2CCC2)CC1)c1ccccc1Cl -5.42%
COc1ccc(N2C(=O)CC(Sc3nc(C)cc(C)c3C#N)C2=O)cc1 (configuration not stated) -11.1% [at 11 µM, 100% = signal doubled over neutral wells]
CCNc1nc(NCC)nc(Nn2cnnc2)n1 -14.4% [at 0.42 µM, 100% = signal doubled over neutral wells]
CC(C)Cn1nc(-c2ccccc2)c2ccccc2c1=O -16.6% [at 0.0016 µM, 100% = signal doubled over neutral wells]
Cc1ccc(-c2[nH]nc3c2C(c2cccnc2)C(C#N)=C(N)O3)cc1 (configuration not stated) 36.3% [at 0.0016 µM, 100% = signal doubled over neutral wells]
COCCNc1nc(Oc2ccc(C(N)=O)cc2)c2sccc2n1 -20.7% [at 0.0016 µM, 100% = signal doubled over neutral wells]
COCCNc1nc(NCCCN(C)C)c2sccc2n1 -23.1%
CCCN1Cc2cccc(C(=O)NCc3ccccc3)c2C1=O -24.8% [at 0.046 µM, 100% = signal doubled over neutral wells]
Cc1ccc2c(c1)CCCN2C(=O)c1ccc2c(c1)OCO2 -14.4% [at 0.0016 µM, 100% = signal doubled over neutral wells]
CCOc1ccc(CCNC(=O)COC(=O)c2cccnc2SC)cc1OCC -22.4% [at 0.0016 µM, 100% = signal doubled over neutral wells]
CCOc1ccc(CCNC(=O)COc2cccc(-n3cnnn3)c2)cc1OCC -22.6% [at 0.005 µM, 100% = signal doubled over neutral wells]
COc1ccccc1Nc1c2c(nc3ccc(N)cc13)CCCC2 -15.8% [at 0.135 µM, 100% = signal doubled over neutral wells]
CCc1nc2n[nH]c(N)c2c2c1CCCC2 65.3%
CCc1cc(=O)oc2c(CNCc3ccc(OC)cc3OC)c(O)c(Cl)cc12 20.4%
COCCNC(=O)c1cc2c(c(-c3cccc(C#Cc4ccc(OC)c(OC)c4)c3)n1)[C@H](CCO)N(S(=O)C(C)(C)C)C2 (some centres not stated) 8.82% [at 11 µM, 100% = signal doubled over neutral wells]
CC(C)(C)c1ccc(S(=O)(=O)N2CC(C(=O)O)Oc3ccc(Cl)cc32)cc1 (configuration not stated) -11.3% [at 0.015 µM, 100% = signal doubled over neutral wells]
COc1ccc(C(=O)Nc2nnc(-c3cccs3)s2)cc1 -13.2% [at 0.135 µM, 100% = signal doubled over neutral wells]
Cc1ccccc1C(=O)NC1CCSC1=O (configuration not stated) -21.5% [at 0.005 µM, 100% = signal doubled over neutral wells]
OC1(C#Cc2c(-c3ccsc3)sc3ccccc23)CCCCC1 50.8%
CN(C)CCCN(C(=O)CCOc1ccccc1)c1nc2c(F)cccc2s1 -32.2% [at 11 µM, 100% = signal doubled over neutral wells]
Cc1cc(-c2ccccc2)n2nc(N)nc2n1 -24.8% [at 0.046 µM, 100% = signal doubled over neutral wells]
O=c1c2ccccc2nnn1Cc1ccccc1 -23.5% [at 0.42 µM, 100% = signal doubled over neutral wells]
Cc1ccc2nc(N3CCN(C(=O)CCCC(=O)O)CC3)nc(-c3ccccc3)c2c1 12.5% [at 11 µM, 100% = signal doubled over neutral wells]
COC(C)(C)c1cc(C(C)(C)C)nc(N)n1 -18.4% [at 0.005 µM, 100% = signal doubled over neutral wells]
COc1cccc(-n2c(=O)c3ccccc3n(CC(=O)NCC3CCCO3)c2=O)c1 (configuration not stated) -15.9% [at 0.015 µM, 100% = signal doubled over neutral wells]
O=C(COc1ccccc1)N(Cc1cccc(F)c1)C1CCS(=O)(=O)C1 (configuration not stated) -16.7% [at 3.8 µM, 100% = signal doubled over neutral wells]
CC(Oc1ccc2c3c(c(=O)oc2c1)CCCC3)C(=O)NCc1cccnc1 (configuration not stated) 27.7% [at 0.42 µM, 100% = signal doubled over neutral wells]
O=C(COC(=O)c1cccnc1Cl)Nc1cc(S(=O)(=O)N2CCCCCC2)ccc1Cl -32.2%
COc1cc(OC)c(OC)cc1CCC(C)NC(=O)Cc1ccccc1 (configuration not stated) 27.7% [at 0.005 µM, 100% = signal doubled over neutral wells]
CCOc1ncccc1C(=O)NC(C)CCc1ccccc1 (configuration not stated) 29.7%
C[C@H]1CN=C(N(C)C)N1CC1CCCC1 -12% [at 0.015 µM, 100% = signal doubled over neutral wells]
Cc1ccc(C(=O)N2CCN3C(=O)c4ccccc4C23c2ccccc2)cc1 (configuration not stated) -24.9%
CCCCCCn1c(SCC(C)C)nc2c1c(=O)[nH]c(=O)n2C 12.8%
CN(Cc1ccccc1)c1nc2c(c(=O)[nH]c(=O)n2C)n1Cc1ccccc1 14.1% [at 11 µM, 100% = signal doubled over neutral wells]
Cn1c(=O)[nH]c(=O)c2c1nc(NC1CCCC1)n2Cc1ccccc1 -12.1% [at 0.0016 µM, 100% = signal doubled over neutral wells]
C=CCn1c(SCc2ccccc2)nc2c1c(=O)[nH]c(=O)n2C -13.1% [at 0.015 µM, 100% = signal doubled over neutral wells]
O=C(O)C(Cc1ccc(O)cc1)N1C(=O)c2ccccc2C1=O (configuration not stated) -22% [at 0.046 µM, 100% = signal doubled over neutral wells]
CCOc1ccc2oc(C(=O)N(C)CCc3ccc(OC)c(OC)c3)c(C)c2c1 47.7%
COc1ccc(CCN(C)C(=O)Cn2c(=O)oc3ccccc32)cc1OC -16.4%
Cc1ccc(Nc2ncnc3sccc23)c(C)c1 -16% [at 0.015 µM, 100% = signal doubled over neutral wells]
COc1ccc(CCN2C(=O)CC(Cc3ccccc3)C2=O)cc1OC (configuration not stated) -9.21% [at 0.046 µM, 100% = signal doubled over neutral wells]
CCCCc1c(-c2ccccc2OC)ncn1Cc1ccc(C)cc1 -22.3% [at 11 µM, 100% = signal doubled over neutral wells]
CCCCc1c(-c2ccccc2OC)ncn1C(C)c1ccccc1 (configuration not stated) 37.1%
CCOc1cc(C2C3=C(CC(C)(C)CC3=O)Nc3n[nH]c(C)c32)ccc1O (configuration not stated) -17.9% [at 0.015 µM, 100% = signal doubled over neutral wells]
c1csc(-c2nc(NCC3CCCO3)c3ccccc3n2)c1 (configuration not stated) 39.8% [at 11 µM, 100% = signal doubled over neutral wells]
Cn1nnnc1Sc1ncnc2scc(-c3ccc(F)cc3)c12 -12.9% [at 0.42 µM, 100% = signal doubled over neutral wells]
NC1=NC[C@H](Cc2ccccc2)N1CCCCC1CCCCC1 -33.4% [at 11 µM, 100% = signal doubled over neutral wells]
COc1ccc(C[C@H]2CN3C(=NC[C@@H]3Cc3ccccc3)N2CCNC(=O)CCC2CCCCC2)cc1 62.1%
Cc1cc(NS(=O)(=O)c2ccc(NC(=O)C(C)Oc3ccccc3Cl)cc2)no1 (configuration not stated) -22.4% [at 0.015 µM, 100% = signal doubled over neutral wells]

Reference: PubChem BioAssay AID977607 (Broad Institute, 2014)
